# Results reported in the supplement of paper PMC6555819.
# What was measured:
# Experiment in all cases: PBM binding z-score (relative to random genomic background probes); higher = stronger binding; sequences stand for … in GC…GCGATTGACAGCGTAGAATGAAGG
# [1] = system: FXR:RXRa (NR concentration 270 nM, RXRa partner concentration 90 nM)
# Summary of the method: (§1)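 On custom Agilent 4×180K arrays, double-stranded probes with 34-nt variable regions carried direct-repeat seeds, single-nucleotide variants, half-site ablations or random human genomic background. Ligand-free nuclear receptor dimers were applied for 1 h, and binding was read with antibodies against each partner (one per run). Binding z-scores come from regression-normalized fluorescence, with the random background probes as reference.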
# [2] = system: LXRa:RXRa (NR concentration 270 nM, RXRa partner concentration 90 nM)
# Summary of the method: as §1
# [3] = system: LXRa homodimer (NR concentration 270 nM)
# Summary of the method: as §1
# [4] = system: LXRb:RXRa (NR concentration 270 nM, RXRa partner concentration 90 nM)
# Summary of the method: as §1
# [5] = system: LXRb homodimer (NR concentration 270 nM)
# Summary of the method: as §1
# [6] = system: PPARa:RXRa (NR concentration 270 nM, RXRa partner concentration 90 nM)
# Summary of the method: as §1
# [7] = system: PPARg:RXRa (NR concentration 180 nM, RXRa partner concentration 90 nM)
# Summary of the method: as §1
# [8] = system: PPARg:RXRa 270nM:90nM, anti-RXR (NR concentration 270 nM, RXRa partner concentration 90 nM)
# Summary of the method: as §1
# [9] = system: PPARg:RXRa 30nM:10nM, anti-RXR (NR concentration 30 nM, RXRa partner concentration 10 nM)
# Summary of the method: as §1
# [10] = system: PPARg:RXRa 90nM:30nM, anti-RXR (NR concentration 90 nM, RXRa partner concentration 30 nM)
# Summary of the method: as §1
Sequence,PBM binding z-score [1],PBM binding z-score [2],PBM binding z-score [3],PBM binding z-score [4],PBM binding z-score [5],PBM binding z-score [6],PBM binding z-score [7],PBM binding z-score [8],PBM binding z-score [9],PBM binding z-score [10]
CGAACTAGGTCGTTGACAGGACAGTGAATAGTAA,0.598,0.178,-0.251,0.171,-0.626,1.98,2.2,2.02,0.441,1.44
TCTATTAGGTGAAGGGCAACCGACGAGTCCGTTT,0.937,1.07,0.449,0.669,0.667,2.44,4,5.18,4.86,5.44
GGTACAGGGTCAAGGCCAGAGTACGCGTATTGAT,6.7,3.85,0.0121,3.89,-0.206,5.92,5.62,5.68,2.38,4.07
TCGGGTAGGTTAGTCGGGGCATTCAGCCAACATA,0.578,0.368,0.422,1.38,0.98,1.01,-0.189,0.977,1.92,1.22
CGTCCAAGGTCAGCAGGTCAGTGGAAGCGACGTG,5.74,3.85,0.538,2.96,-0.217,4.94,4.05,4.15,0.99,2.87
AGTCAAAGTTTAGGACGAGGTAACGTAAAGCACG,0.493,-0.103,-0.205,-0.158,-0.175,0.331,0.904,0.793,0.252,0.625
CGAACTAGGTCATTGACAGGACAGTGTATAGTAA,4.45,3.09,0.874,2.13,0.106,4.79,7.66,6.32,3.42,5.88
ACTATTAGTTGAGACGCGGGCAACCGATAGGTTG,-0.0666,-0.0998,-0.325,-0.488,0.193,-0.624,0.371,-0.414,-0.25,-0.167
CGAACTAGGTCAGAACAGGACAGTAAAGGATGAT,1.48,0.875,-0.0273,0.738,-0.326,3.33,5.37,4.63,1.83,3.65
ACTAGCAGTCCAAGGGTCACTCAAGATTAGTCCG,2.25,2.99,0.313,2.87,-0.249,3.41,3.5,4.58,2.19,4.18
CGAACTAGGTCATTGTCAGGACAGTGAATAGTAA,3.91,3.08,0.611,1.99,0.0511,4.67,7.44,6.43,4.07,5.88
TTACCAGGGTGAAAGGTCGTTGATGCACGCCTTG,3.76,3.21,0.701,3.12,-0.0752,5.36,8.62,7.7,6.89,9.22
